Results filed as inconclusive are left out. Where a call stands in place of a potency, no number is given. Values without a mark were called inactive. The source made the active and inactive calls. The call rests on the fitted dose curve; in most records, active means well fitted cell-killing curve with a large enough effect; inconclusive means small, poorly fitted or top-dose-only effect, or effect the other way; inactive means no such curve, though single readings can be large or run the other way.
Legend:
[1] = Viability qHTS for spleen associated tyrosine kinase inhibitor (SYKi) naive MV4-11 cells (AID 1963823); further: nearly all actives have a fitted effect of over 40% in size
Method in brief: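 Compounds were dispensed acoustically onto plates, MV4-11 cells (SYKi-naive) added at 500 per well, and plates incubated 72 hr at 37 C. CellTiter-Glo was added and luminescence measured after 10 min.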

[2] = Viability qHTS for spleen associated tyrosine kinase inhibitor (SYKi) drug resistant MV4-11 cells (AID 1963824); further: nearly all actives have a fitted effect of over 35% in size
Method in brief: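 SYK-inhibitor-resistant MV4-11 AML cells were seeded at 500 per well onto compound and cultured 72 hours (37 °C, 5% CO2). CellTiter-Glo was then added, and after 10 min at room temperature, luminescence gave viability.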
Potency means the concentration at half of the fitted maximal effect.

| SMILES | Potency [1] | Potency [2] | viability (% of control) [1] | viability, % of control [2] |
| --- | --- | --- | --- | --- |
| Cc1ncc([N+](=O)[O-])n1CC(O)CN1CCOCC1 (centres undefined) | inactive | inactive |  |  |
| CC1(C)CC[C@]2(C(=O)O)[C@H](O)C[C@]3(C)C(=CCC4[C@@]5(C)CC[C@H](O[C@@H]6OC[C@@H](O)[C@H](O)[C@H]6O)[C@@](C)(C(=O)O)C5CC[C@]43C)[C@@H]2C1 (some centres undefined) | inactive | inactive |  |  |
| COC(=O)C1=COC(O[C@@H]2O[C@H](CO[C@@H]3O[C@H](COC(=O)/C=C\c4ccc(O)cc4)[C@@H](O)[C@H](O)[C@H]3O)[C@@H](O)[C@H](O)[C@H]2O)C2C(CO)=CCC12 (some centres undefined) | inactive | inactive |  |  |
| C[C@@H]1O[C@@H](O[C@H]2[C@H](OC(=O)[C@]34CCC(C)(C)C[C@H]3C3=CCC5[C@@]6(C)C[C@H](O)[C@H](O[C@@H]7O[C@H](CO)[C@@H](O)[C@H](O)[C@H]7O)[C@@](C)(CO)C6[C@H](O)C[C@@]5(C)[C@]3(C)CC4)OC[C@H](O)[C@@H]2O)[C@H](O)[C@H](O)[C@H]1O[C@@H]1OC[C@@H](O)[C@H](O[C@@H]2OC[C@](O)(CO)[C@H]2O)[C@H]1O (some centres undefined) |  |  | 85.2% [at 9.25 µM] | 102% [at 9.25 µM] |
| C/C(=C\CCC(C)CCO)C(=O)OC[C@H]1O[C@@H](O[C@@H]2OC=C(C(=O)O)[C@H]3CC[C@](C)(O)[C@@H]23)C(O)[C@@H](O)C1O (some centres undefined) | inactive | inactive |  |  |
| CC(C)S(=O)(=O)c1ccc2nccc(Nc3ccc4scnc4c3)c2c1 | 8.2 µM (active) | 16.4 µM (active) |  |  |
| CC(=O)O[C@H]1CC(C)(C)CC2[C@@]13[C@H](O)C[C@]1(C)[C@@]2(CCC2[C@@]4(C)CC[C@H](O[C@@H]5OC[C@H](O[C@@H]6O[C@H](CO)[C@@H](O)[C@H](O)[C@H]6O[C@@H]6OC[C@@H](O)[C@H](O)[C@H]6O)[C@H](O)[C@H]5O[C@@H]5O[C@H](CO)[C@@H](O)[C@H](O)[C@H]5O)C(C)(C)C4CC[C@]21C)O[C@@H]3O (some centres undefined) | 0.873 µM (active) | 0.778 µM (active) |  |  |
